{"source": "PubChem BioAssay AID1159580", "about": "(chemical genetic matrix, 2015)", "assay": "chemical genetic growth profiling, strain panel (AID 1159580);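 also: tested at 20 µM; growth read once vehicle control cultures reached saturation at 30 °C; 1 = growth at the plate median or of vehicle wells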", "details": "S. cerevisiae deletion strains, growth OD", "key": {"[1]": {"details": "locus YDL101C, strain DUN1, stronger effect = lower value"}, "[2]": {"details": "locus YHR030C, strain SLT2, stronger effect = lower value"}}, "note": "About 2,000 (36%) of roughly 5,500 compounds were called active. Another 18% or so got no clear call; they are omitted. This is one part of the list. A number with no mark means an inactive call. Rule as the data show it: active = normalized growth mostly below about 0.91 (no sharp cut-off); inconclusive = no clear call, values can overlap the other calls; inactive = mostly above about 0.92.", "data": [{"compound": "O=c1nc(-c2ccccc2)nc(-c2ccccc2)[nH]1", "values": [{"measurement": "normalized growth", "setting": "locus YAL013W, strain DEP1, stronger effect = lower value", "result": 0.985}, {"measurement": "normalized growth", "setting": "locus YBR229C, strain ROT2, stronger effect = lower value", "result": 1}, {"measurement": "normalized growth", "setting": "locus YCL061C, strain MRC1, stronger effect = lower value", "result": 0.999}, {"measurement": "normalized growth", "setting": "[1]", "result": 1.03}, {"measurement": "normalized growth", "setting": "locus YDL134C, strain PPH21, stronger effect = lower value", "result": 0.955}, {"measurement": "normalized growth", "setting": "locus YDR150W, strain NUM1, stronger effect = lower value", "result": 0.993}, {"measurement": "normalized growth", "setting": "locus YEL061C, strain CIN8, stronger effect = lower value", "result": 0.97}, {"measurement": "normalized growth", "setting": "locus YGR078C, strain PAC10, stronger effect = lower value", "result": 1}, {"measurement": "normalized growth", "setting": "[2]", "result": 0.972}, {"measurement": "normalized growth", "setting": "locus YHR087W, strain rtc3, stronger effect = lower value", "result": 0.987}, {"measurement": "normalized growth", "setting": "locus YJR043C, strain POL32, stronger effect = lower value", "result": 0.986}, {"measurement": "normalized growth", "setting": "locus YJR075W, strain HOC1, stronger effect = lower value", "result": 1}, {"measurement": "normalized growth", "setting": "locus YKL190W, strain CNB1, stronger effect = lower value", "result": 0.96}, {"measurement": "normalized growth", "setting": "locus YLR039C, strain RIC1, stronger effect = lower value", "result": 0.922}, {"measurement": "normalized growth", "setting": "locus YLR058C, strain SHM2 (second series), stronger effect = lower value", "result": 0.993}, {"measurement": "normalized growth", "setting": "locus YLR085C, strain ARP6, stronger effect = lower value", "result": 0.951}, {"measurement": "normalized growth", "setting": "locus YLR262C, strain YPT6, stronger effect = lower value", "result": 0.902}, {"measurement": "normalized growth", "setting": "locus YML094W, strain GIM5, stronger effect = lower value", "result": 1.08}, {"measurement": "normalized growth", "setting": "locus YMR219W, strain ESC1, stronger effect = lower value", "result": 1}, {"measurement": "normalized growth", "setting": "locus YMR263W, strain SAP30, stronger effect = lower value", "result": 1.01}, {"measurement": "normalized growth", "setting": "locus YNL128W, strain TEP1, stronger effect = lower value", "result": 0.968}, {"measurement": "normalized growth", "setting": "locus YNL153C, strain GIM3, stronger effect = lower value", "result": 1.01}, {"measurement": "normalized growth", "setting": "locus YNL298W, strain CLA4 (second series), stronger effect = lower value", "result": 0.944}, {"measurement": "normalized growth", "setting": "locus YNL322C, strain KRE1, stronger effect = lower value", "result": 0.984}, {"measurement": "normalized growth", "setting": "locus YNR030W, strain Alg12, stronger effect = lower value", "result": 0.989}, {"measurement": "normalized growth", "setting": "locus YOL006C, strain TOP1, stronger effect = lower value", "result": 0.932}, {"measurement": "normalized growth", "setting": "locus YPL055C, strain LGE1, stronger effect = lower value", "result": 1.01}, {"measurement": "normalized growth", "setting": "locus YPL241C, strain CIN2, stronger effect = lower value", "result": 1.03}, {"measurement": "normalized growth", "setting": "locus YPR135W, strain CTF4, stronger effect = lower value", "result": 0.991}]}, {"compound": "CSc1nc(Sc2n[nH]c(-c3ccccc3)n2)cc(Sc2n[nH]c(-c3ccccc3)n2)n1", "values": [{"measurement": "normalized growth", "setting": "locus YAR019C, strain CDC15, stronger effect = lower value", "result": 1.01}, {"measurement": "normalized growth", "setting": "locus YBL105C, strain PKC1, stronger effect = lower value", "result": 0.99}, {"measurement": "normalized growth", "setting": "locus YBR135W, strain CKS1, stronger effect = lower value", "result": 0.999}, {"measurement": "normalized growth", "setting": "locus YBR136W, strain MEC1, stronger effect = lower value", "result": 1}, {"measurement": "normalized growth", "setting": "locus YBR160W, strain CDC28, stronger effect = lower value", "result": 1}, {"measurement": "normalized growth", "setting": "locus YDL017W, strain CDC7, stronger effect = lower value", "result": 0.995}, {"measurement": "normalized growth", "setting": "locus YDL028C, strain MPS1, stronger effect = lower value", "result": 1.03}, {"measurement": "normalized growth", "setting": "[1]", "result": 0.991}, {"measurement": "normalized growth", "setting": "locus YDL108W, strain KIN28, stronger effect = lower value", "result": 1.01}, {"measurement": "normalized growth", "setting": "locus YDL132W, strain cdc53, stronger effect = lower value", "result": 0.995}, {"measurement": "normalized growth", "setting": "locus YDL214C, strain PRR2, stronger effect = lower value", "result": 1.01}, {"measurement": "normalized growth", "setting": "locus YDR052C, strain DBF4, stronger effect = lower value", "result": 0.995}, {"measurement": "normalized growth", "setting": "locus YDR054C, strain cdc34, stronger effect = lower value", "result": 0.984}, {"measurement": "normalized growth", "setting": "locus YDR226W, strain ADK1, stronger effect = lower value", "result": 1.01}, {"measurement": "normalized growth", "setting": "locus YDR477W, strain SNF1, stronger effect = lower value", "result": 1.01}, {"measurement": "normalized growth", "setting": "locus YER123W, strain YCK3, stronger effect = lower value", "result": 1.03}, {"measurement": "normalized growth", "setting": "locus YER133W, strain GLC7, stronger effect = lower value", "result": 1}, {"measurement": "normalized growth", "setting": "locus YFL009W, strain cdc4, stronger effect = lower value", "result": 1}, {"measurement": "normalized growth", "setting": "locus YFL029C, strain CAK1, stronger effect = lower value", "result": 1.02}, {"measurement": "normalized growth", "setting": "locus YFR003C, strain YPI1, stronger effect = lower value", "result": 0.99}, {"measurement": "normalized growth", "setting": "locus YFR019W, strain FAB1, stronger effect = lower value", "result": 1}, {"measurement": "normalized growth", "setting": "locus YFR028C, strain CDC14, stronger effect = lower value", "result": 1.01}, {"measurement": "normalized growth", "setting": "locus YGR040W, strain KSS1, stronger effect = lower value", "result": 1.02}, {"measurement": "normalized growth", "setting": "locus YGR052W, strain FMP48, stronger effect = lower value", "result": 1}, {"measurement": "normalized growth", "setting": "locus YGR092W, strain DBF2, stronger effect = lower value", "result": 1.01}, {"measurement": "normalized growth", "setting": "[2]", "result": 1.13}, {"measurement": "normalized growth", "setting": "locus YHR079C, strain IRE1, stronger effect = lower value", "result": 0.928}, {"measurement": "normalized growth", "setting": "locus YHR082C, strain KSP1, stronger effect = lower value", "result": 1.22}, {"measurement": "normalized growth", "setting": "locus YHR205W, strain SCH9, stronger effect = lower value", "result": 1}, {"measurement": "normalized growth", "setting": "locus YIL147C, strain SLN1, stronger effect = lower value", "result": 1.01}, {"measurement": "normalized growth", "setting": "locus YJL095W, strain BCK1, stronger effect = lower value", "result": 0.875}, {"measurement": "normalized growth", "setting": "locus YJL128C, strain PBS2, stronger effect = lower value", "result": 0.978}, {"measurement": "normalized growth", "setting": "locus YJL157C, strain FAR1, stronger effect = lower value", "result": 1.02}, {"measurement": "normalized growth", "setting": "locus YJR016C, strain ILV3, stronger effect = lower value", "result": 1.01}, {"measurement": "normalized growth", "setting": "locus YJR066W, strain TOR1 (second series), stronger effect = lower value", "result": 1.01}, {"measurement": "normalized growth", "setting": "locus YJR066W, strain TOR1, stronger effect = lower value", "result": 1.2}, {"measurement": "normalized growth", "setting": "locus YKL048C, strain ELM1, stronger effect = lower value", "result": 1.01}, {"measurement": "normalized growth", "setting": "locus YKL067W, strain YNK1, stronger effect = lower value", "result": 1.01}, {"measurement": "normalized growth", "setting": "locus YKL101W, strain HSL1, stronger effect = lower value", "result": 1.01}, {"measurement": "normalized growth", "setting": "locus YKL193C, strain SDS22, stronger effect = lower value", "result": 1.02}, {"measurement": "normalized growth", "setting": "locus YKL203C, strain TOR2, stronger effect = lower value", "result": 1.09}, {"measurement": "normalized growth", "setting": "locus YLR113W, strain HOG1, stronger effect = lower value", "result": "0.855 (active)"}, {"measurement": "normalized growth", "setting": "locus YLR133W, strain CKI1, stronger effect = lower value", "result": 1.01}, {"measurement": "normalized growth", "setting": "locus YLR403W, strain SFP1, stronger effect = lower value", "result": 1.03}, {"measurement": "normalized growth", "setting": "locus YML070W, strain DAK1, stronger effect = lower value", "result": 1.01}, {"measurement": "normalized growth", "setting": "locus YMR001C, strain CDC5, stronger effect = lower value", "result": 1.01}, {"measurement": "normalized growth", "setting": "locus YMR205C, strain PFK2 (second series), stronger effect = lower value", "result": 1.02}, {"measurement": "normalized growth", "setting": "locus YMR277W, strain FCP1, stronger effect = lower value", "result": 1.02}, {"measurement": "normalized growth", "setting": "locus YNL006W, strain LST8, stronger effect = lower value", "result": 1}, {"measurement": "normalized growth", "setting": "locus YNL020C, strain ARK1, stronger effect = lower value", "result": 1.01}, {"measurement": "normalized growth", "setting": "locus YNL161W, strain CBK1, stronger effect = lower value", "result": 1}, {"measurement": "normalized growth", "setting": "locus YNL183C, strain NPR1, stronger effect = lower value", "result": 0.929}, {"measurement": "normalized growth", "setting": "locus YNL207W, strain RIO2, stronger effect = lower value", "result": 1.01}, {"measurement": "normalized growth", "setting": "locus YNL222W, strain SSU72, stronger effect = lower value", "result": 1.01}, {"measurement": "normalized growth", "setting": "locus YNL307C, strain MCK1 (second series), stronger effect = lower value", "result": 1.01}, {"measurement": "normalized growth", "setting": "locus YOL078W, strain AVO1, stronger effect = lower value", "result": 1.02}, {"measurement": "normalized growth", "setting": "locus YOL136C, strain PFK27, stronger effect = lower value", "result": 1.03}, {"measurement": "normalized growth", "setting": "locus YOR061W, strain CKA2, stronger effect = lower value", "result": 1.02}, {"measurement": "normalized growth", "setting": "locus YOR119C, strain RIO1, stronger effect = lower value", "result": 1.05}, {"measurement": "normalized growth", "setting": "locus YOR231W, strain MKK1, stronger effect = lower value", "result": 0.913}, {"measurement": "normalized growth", "setting": "locus YOR329C, strain SCD5, stronger effect = lower value", "result": 1}, {"measurement": "normalized growth", "setting": "locus YPL031C, strain PHO85, stronger effect = lower value", "result": 1.02}, {"measurement": "normalized growth", "setting": "locus YPL153C, strain RAD53, stronger effect = lower value", "result": 1.01}, {"measurement": "normalized growth", "setting": "locus YPL204W, strain HRR25, stronger effect = lower value", "result": 1.01}, {"measurement": "normalized growth", "setting": "locus YPL209C, strain IPL1, stronger effect = lower value", "result": 0.998}, {"measurement": "normalized growth", "setting": "locus YPL256C, strain CLN2, stronger effect = lower value", "result": 0.89}, {"measurement": "normalized growth", "setting": "locus YPR025C, strain CCL1, stronger effect = lower value", "result": 1.01}, {"measurement": "normalized growth", "setting": "locus YPR106W, strain ISR1, stronger effect = lower value", "result": 1}, {"measurement": "normalized growth", "setting": "locus YPR111W, strain DBF20, stronger effect = lower value", "result": 1}, {"measurement": "normalized growth", "setting": "strain NNK1, stronger effect = lower value", "result": 1.01}, {"measurement": "normalized growth", "setting": "strain TSCII, stronger effect = lower value", "result": 1.01}]}]}
